Test results published in the supplement of paper PMC4466140.

Each binder was assayed against CaNbp2 (assay: SPOT peptide array binding signal intensity (averaged, normalized) (arbitrary units (background-subtracted, floor 0; scale differs between SH3 domains)); higher = stronger binding of the SH3 domain to the peptide).
In short: (§1)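 Detection of bound protein relied on anti-GST antibody, an HRP anti-mouse secondary and luminol, with imaging and quantification in Genespotter. The bound protein was GST-fused SH3 domains from four yeast species, incubated at 10 μg/ml overnight at 4°C in TBS-based blocking buffer on cellulose membranes carrying synthetic 15-mer peptides with cysteines replaced by serines. Binding signal is normalized, background-subtracted spot intensity averaged over replicates, in arbitrary units that differ between domains.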

Row | Binder | SPOT peptide array binding signal intensity
1 | KMSRSPPRPPSLKII | 1320

The binders below were run against CaRvs167 in the same assay as above.
In short: as §1

Row | Binder | SPOT peptide array binding signal intensity
2 | KMSRSPPRPPSLKII | 68

The binders below were run against CaRvs167-3 in the same assay as above.
In short: as §1

Row | Binder | SPOT peptide array binding signal intensity
3 | KMSRSPPRPPSLKII | ≤ 0

Each binder was assayed against CaSho1 in the same assay as above.
In short: as §1

Row | Binder | SPOT peptide array binding signal intensity
4 | KMSRSPPRPPSLKII | 939

What follows are binders tested against CaSla1-D1-D2 in the same assay as above.
In short: as §1

Row | Binder | SPOT peptide array binding signal intensity
5 | KMSRSPPRPPSLKII | 337

Each binder was assayed against CaSla1-D3 in the same assay as above.
In short: as §1

Row | Binder | SPOT peptide array binding signal intensity
6 | KMSRSPPRPPSLKII | 258

What follows are binders tested against ScAbp1 in the same assay as above.
In short: as §1

Row | Binder | SPOT peptide array binding signal intensity
7 | KMSRSPPRPPSLKII | 178

The binders below were run against ScBbc1 in the same assay as above.
In short: as §1

Row | Binder | SPOT peptide array binding signal intensity
8 | KMSRSPPRPPSLKII | 69.5

Each binder was assayed against ScBem1-D1 in the same assay as above.
In short: as §1

Row | Binder | SPOT peptide array binding signal intensity
9 | KMSRSPPRPPSLKII | 8

Each binder was assayed against ScBzz1-D1 in the same assay as above.
In short: as §1

Row | Binder | SPOT peptide array binding signal intensity
10 | KMSRSPPRPPSLKII | 57

What follows are binders tested against ScBzz1-D2 in the same assay as above.
In short: as §1

Row | Binder | SPOT peptide array binding signal intensity
11 | KMSRSPPRPPSLKII | 25.5

What follows are binders tested against ScCyk3 in the same assay as above.
In short: as §1

Row | Binder | SPOT peptide array binding signal intensity
12 | KMSRSPPRPPSLKII | 5

The binders below were run against ScFus1 in the same assay as above.
In short: as §1

Row | Binder | SPOT peptide array binding signal intensity
13 | KMSRSPPRPPSLKII | 463

Each binder was assayed against ScHof1 in the same assay as above.
In short: as §1

Row | Binder | SPOT peptide array binding signal intensity
14 | KMSRSPPRPPSLKII | 0.75

These binders were tested against ScHse1 in the same assay as above.
In short: as §1

Row | Binder | SPOT peptide array binding signal intensity
15 | KMSRSPPRPPSLKII | 99.5

What follows are binders tested against ScLsb1 in the same assay as above.
In short: as §1

Row | Binder | SPOT peptide array binding signal intensity
16 | KMSRSPPRPPSLKII | 39.8

What follows are binders tested against ScLsb2 in the same assay as above.
In short: as §1

Row | Binder | SPOT peptide array binding signal intensity
17 | KMSRSPPRPPSLKII | 18

The binders below were run against ScLsb3 in the same assay as above.
In short: as §1

Row | Binder | SPOT peptide array binding signal intensity
18 | KMSRSPPRPPSLKII | 742

The binders below were run against ScLsb4 in the same assay as above.
In short: as §1

Row | Binder | SPOT peptide array binding signal intensity
19 | KMSRSPPRPPSLKII | 142

What follows are binders tested against ScMyo3 in the same assay as above.
In short: as §1

Row | Binder | SPOT peptide array binding signal intensity
20 | KMSRSPPRPPSLKII | 142

These binders were tested against ScMyo5 in the same assay as above.
In short: as §1

Row | Binder | SPOT peptide array binding signal intensity
21 | KMSRSPPRPPSLKII | 47.2

These binders were tested against ScNbp2 in the same assay as above.
In short: as §1

Row | Binder | SPOT peptide array binding signal intensity
22 | KMSRSPPRPPSLKII | 2300

What follows are binders tested against ScPex13 in the same assay as above.
In short: as §1

Row | Binder | SPOT peptide array binding signal intensity
23 | KMSRSPPRPPSLKII | 464

Each binder was assayed against ScRvs167 in the same assay as above.
In short: as §1

Row | Binder | SPOT peptide array binding signal intensity
24 | KMSRSPPRPPSLKII | 123

The binders below were run against ScSho1 in the same assay as above.
In short: as §1

Row | Binder | SPOT peptide array binding signal intensity
25 | KMSRSPPRPPSLKII | 634

These binders were tested against ScSla1-D1-D2 in the same assay as above.
In short: as §1

Row | Binder | SPOT peptide array binding signal intensity
26 | KMSRSPPRPPSLKII | 653

Each binder was assayed against ScSla1-D3 in the same assay as above.
In short: as §1

Row | Binder | SPOT peptide array binding signal intensity
27 | KMSRSPPRPPSLKII | 270

Each binder was assayed against SpAbp1-D1 in the same assay as above.
In short: as §1

Row | Binder | SPOT peptide array binding signal intensity
28 | KMSRSPPRPPSLKII | 177

Each binder was assayed against SpBbc1 in the same assay as above.
In short: as §1

Row | Binder | SPOT peptide array binding signal intensity
29 | KMSRSPPRPPSLKII | 6.75

Each binder was assayed against SpBzz1-D1 in the same assay as above.
In short: as §1

Row | Binder | SPOT peptide array binding signal intensity
30 | KMSRSPPRPPSLKII | 1270

Each binder was assayed against SpBzz1-D2 in the same assay as above.
In short: as §1

Row | Binder | SPOT peptide array binding signal intensity
31 | KMSRSPPRPPSLKII | 79.2

These binders were tested against SpCyk3 in the same assay as above.
In short: as §1

Row | Binder | SPOT peptide array binding signal intensity
32 | KMSRSPPRPPSLKII | 9

Each binder was assayed against SpHof1 in the same assay as above.
In short: as §1

Row | Binder | SPOT peptide array binding signal intensity
33 | KMSRSPPRPPSLKII | 19.5

What follows are binders tested against SpHof1-2 in the same assay as above.
In short: as §1

Row | Binder | SPOT peptide array binding signal intensity
34 | KMSRSPPRPPSLKII | 27

What follows are binders tested against SpHof1-3 in the same assay as above.
In short: as §1

Row | Binder | SPOT peptide array binding signal intensity
35 | KMSRSPPRPPSLKII | 139

What follows are binders tested against SpHse1 in the same assay as above.
In short: as §1

Row | Binder | SPOT peptide array binding signal intensity
36 | KMSRSPPRPPSLKII | 70

Each binder was assayed against SpLsb1 in the same assay as above.
In short: as §1

Row | Binder | SPOT peptide array binding signal intensity
37 | KMSRSPPRPPSLKII | 9.75

The binders below were run against SpLsb4 in the same assay as above.
In short: as §1

Row | Binder | SPOT peptide array binding signal intensity
38 | KMSRSPPRPPSLKII | 1060

What follows are binders tested against SpMyo1 in the same assay as above.
In short: as §1

Row | Binder | SPOT peptide array binding signal intensity
39 | KMSRSPPRPPSLKII | 224

These binders were tested against SpNbp2 in the same assay as above.
In short: as §1

Row | Binder | SPOT peptide array binding signal intensity
40 | KMSRSPPRPPSLKII | 146

The binders below were run against SpPex13 in the same assay as above.
In short: as §1

Row | Binder | SPOT peptide array binding signal intensity
41 | KMSRSPPRPPSLKII | 17

What follows are binders tested against SpRvs167 in the same assay as above.
In short: as §1

Row | Binder | SPOT peptide array binding signal intensity
42 | KMSRSPPRPPSLKII | 92.3

These binders were tested against SpSla1-D1-D2 in the same assay as above.
In short: as §1

Row | Binder | SPOT peptide array binding signal intensity
43 | KMSRSPPRPPSLKII | 17

These binders were tested against SpSla1-D3 in the same assay as above.
In short: as §1

Row | Binder | SPOT peptide array binding signal intensity
44 | KMSRSPPRPPSLKII | 138
